Source: PubChem BioAssay
CtBP-E1A inh: qHTS Assay for Inhibitors of the CtBP/E1A Interaction; AlphaScreen GST-E1A/His-CtBP binding, 1536-well; stronger effect = lower value; activity change, % (no concentration beside the values); 340,000 compounds, 0.49% hits; in the data active = activity change below about -65%; inconclusive = mostly about -30% to -63%; note: % is set by controls: 0 for no effect and ±100 for the full control effect
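Protein mix (5X: 125 nM each GST-E1A, His-CtBP) was incubated with pinned compound 2 h at 37 deg C in dark, in 50 mM Tris pH 8.0 buffer with 300 mM NaCl. Glutathione donor and nickel acceptor beads followed; AlphaScreen signal read after 1 h.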
JMJD2A Tudor inh: qHTS Assay for Inhibitors of JMJD2A-Tudor Domain; Lysine-specific demethylase 4A (Homo sapiens), O75164; AlphaScreen JMJD2A-Tudor / H3K4me3 peptide binding; Potency, µM (doses to about 114 µM), without a hit: at the top dose activity change, negative = inhibition, hits mostly inhibitors; 390,000 compounds, 4.4% hits; AID 504339, 2011; note: potency is the fitted concentration of half-maximal effect; % is set by controls: 0 for no effect and ±100 for the full control effect; nearly all actives have a fitted effect of over 50% in size
HP1b chromo inh: HTS for Inhibitors of HP1-beta Chromodomain Interactions with Methylated Histone Tails; AlphaScreen HP1-beta / biotin-H3K9me3 peptide binding; Potency, µM (doses to about 114 µM), without a hit: at the top dose activity change, negative = inhibition, hits mostly inhibitors; 390,000 compounds, 0.56% hits; AID 540317, 2011; note: potency is the fitted concentration of half-maximal effect; nearly all actives have a fitted effect of over 70% in size
Target sequence (P83916 whole entry, looked up): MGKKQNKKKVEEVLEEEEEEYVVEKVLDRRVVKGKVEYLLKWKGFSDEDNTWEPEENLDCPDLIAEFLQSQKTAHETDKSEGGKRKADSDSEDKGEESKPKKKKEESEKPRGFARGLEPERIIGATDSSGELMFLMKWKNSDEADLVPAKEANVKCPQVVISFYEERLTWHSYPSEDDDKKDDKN
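AlphaScreen: HP1-beta (50 nM) preformed 30 min with biotin-H3(1-18)K9me3 peptide (50 nM) in PBS pH 7.4, 0.01% Tween-20. Compound added for 30 min at RT, then streptavidin donor/nickel chelate acceptor beads (10 ug/mL) for 30 min.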
G9a block: qHTS Assay for Inhibitors of Histone Lysine Methyltransferase G9a; 350,000 compounds, 8.8% hits; G9a H3K9 monomethylation, AlphaScreen, 2 h; Histone-lysine N-methyltransferase EHMT2 (Homo sapiens), Q96KQ7; Potency, µM (highest dose often 102 µM), without a hit: at the top dose activity, negative = inhibition, most hits filed as inhibitors; note: potency is the fitted concentration of half-maximal effect; % is set by controls: 0 for no effect and ±100 for the full control effect; nearly all actives have a fitted effect of over 75% in size
Target sequence (Q96KQ7 913-1193 limits assumed): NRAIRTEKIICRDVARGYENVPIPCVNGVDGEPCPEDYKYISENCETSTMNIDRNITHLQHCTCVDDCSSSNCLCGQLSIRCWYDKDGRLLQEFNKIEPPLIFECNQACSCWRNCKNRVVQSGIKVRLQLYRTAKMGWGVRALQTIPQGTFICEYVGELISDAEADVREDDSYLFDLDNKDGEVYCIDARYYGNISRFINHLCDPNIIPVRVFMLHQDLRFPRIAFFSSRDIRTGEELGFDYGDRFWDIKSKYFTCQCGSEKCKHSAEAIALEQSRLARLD
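AlphaScreen read-out: biotin-H3K9 peptide (500 nM) methylation by 20 nM enzyme with 20 uM SAM, 2 h at room temperature after 15 min compound preincubation; anti-monomethyl H3K9 antibody plus donor/acceptor beads, 10 min dark.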
Six1-Eya2 inh: qHTS Assay for Inhibitors of the Six1/Eya2 Interaction. Homeobox protein SIX1 (Homo sapiens) + Protein phosphatase EYA2 (Homo sapiens), …. AlphaScreen GST-Six1/His-Eya2 binding, biochemical; stronger effect = lower value. activity change, % (concentration not given with the values). 360,000 compounds, 0.56% hits; in the data active = activity change below about -65%; inconclusive = mostly about -30% to -63%; note: % is set by controls: 0 for no effect and ±100 for the full control effect
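Six1/Eya2 binding was read as AlphaScreen signal after compounds were pinned into GST-Six1 plus His-tagged Eya2 (5X stock 250/500 nM) in pH 8.0 Tris/NaCl/TCEP buffer, beads added, then incubated 1 h, 37 C, dark.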
BAZ2B inh: qHTS Assay for Inhibitors of BAZ2B | Bromodomain adjacent to zinc finger domain protein 2B (Homo sapiens), Q9UIF8 | AlphaScreen BAZ2B-H3K14Ac peptide displacement | Potency, µM (highest dose often 114 µM), for the others: at the highest dose activity change, negative = inhibition, actives largely listed as inhibitors | 360,000 compounds, 4.4% hits; note: potency is the fitted concentration of half-maximal effect; % is set by controls: 0 for no effect and ±100 for the full control effect; nearly all actives have a fitted effect of over 60% in size
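BAZ2B 50 nM plus b-H3(5-23)K14Ac 50 nM, PBS pH 7.4/0.01% Tween-20, 30 min RT; compound added (max 110 uM), 30 min RT; streptavidin donor/Ni-chelate acceptor beads 10 ug/mL final, 20 min dark; AlphaScreen read.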
* marks the source's active call; other numbers are inactive results; ? = inconclusive; / = not tested or not shown; [ ] = remark or other dose. Shown are actives, neighbours in structure and some others; about 10% of the full set was active somewhere. Unless noted, calls come from the whole dose curve; as a rule, active = well fitted inhibition curve with a large enough effect; inconclusive = small, poorly fitted or top-dose-only effect; inactive = no such curve, though single readings can be large or run the other way.

SMILES	CtBP-E1A inh	JMJD2A Tudor inh	HP1b chromo inh	G9a block	Six1-Eya2 inh	BAZ2B inh
Cc1noc(/C=C/c2cccnc2)c1[N+](=O)[O-]	6	-10%	26%	45µM*	2	-23%
O=C(Cn1c(=O)c2sccc2n(CC(=O)Nc2ccc(Cl)cc2Cl)c1=O)NCCc1ccccc1	/	-12%	23%	27%[59 µM]	/	0%
COc1cccc(CN2CCC2(C)C(=O)NCCc2ccccn2)c1OC (stereo not drawn)	2	/	/	/	5	/
Fc1ccc(C2c3[nH]c4ccccc4c3CCN2CCCn2cccn2)cc1 (stereo not drawn)	-9	?	-18%	5%[59 µM]	-8	40µM*
O=C(Cn1cnc2c(nc3n2CCCCC3)c1=O)Nc1ccc(F)cc1	/	3%	39%	-5%[59 µM]	/	3%
CC1Cc2ccccc2N1Cc1cccc([N+](=O)[O-])c1 (stereo not drawn)	?	35µM*	32µM*	14µM*	?	13µM*
COc1ccc(OC)c(C2C=C(C34CC5CC(CC(C5)C3)C4)NC(=S)N2)c1 (stereo not drawn)	?	?	?	?	?	32µM*
Nc1nc(NCc2ccco2)nc(N2CCCC2)c1[N+](=O)[O-]	-7	-26%	-9%	/	-4	71µM*
COc1cc2ccccc2cc1C(=O)Nc1cccc(-c2nc3cc(C)ccc3o2)c1C	/	-11%	33%	-27%[59 µM]	/	2%
CCOC(=O)CCCCC(=O)c1[nH]c(=O)[nH]c1CSc1nc(-c2ccccc2)c(C#N)c(=O)[nH]1	0	?	20%	?	-7	35µM*
Cc1cccc(N2CCC(N=CN(C)C)=N2)c1	-1	?	6%	4µM*	4	-24%
COC(=O)c1cc(=O)n(CCc2ccc(OC)cc2)c(=Nc2ccc(F)c(Cl)c2)s1	-5	?	-14%	?	0	-38%
O=C(CCC1N=C2c3ccccc3N=C(SCC(=O)NCc3ccco3)N2C1=O)NCc1ccco1 (stereo not drawn)	8	?	34%	-7%[59 µM]	18	50µM*
CC(CCc1ccccc1)NC(=O)COc1cc(F)ccc1[N+](=O)[O-] (stereo not drawn)	-13	-12%	40%	?	11	-18%
COc1cccc(/C=N/NC(=O)c2ccc([N+](=O)[O-])cc2Cl)c1O	-88*	-34%	11%	?	-89*	?
CC1CC2(C)Oc3ccccc3CC2C(C)C1CNCCCN(C)C (stereo not drawn)	-3	-15%	29%	?	-10	-22%
COc1ccc(C(C(=O)Nc2ccc(F)cc2)N2CCN(C(=O)c3ccco3)CC2)cc1 (stereo not drawn)	23	/	/	/	13	/
O=C(c1cccn1-c1nnc(N2CCCCC2)s1)N1CCN(c2ccc(Cl)cc2)CC1	/	?	-10%	-23%[59 µM]	/	-29%
O=C(O)/C=C\C(=O)Nc1ccc(N2CCN(c3ccc(Cl)cc3)CC2)cc1	-9	-34%	-2%	10µM*	-24	?
COc1cc(-c2nc3ccc(Cl)cn3c2Nc2ccc3c(c2)OCO3)ccc1O	/	32µM*	?	13µM*	/	/
C=CCn1c(=O)c2c(nc(Br)n2Cc2ccccc2Cl)n(C)c1=O	8	-7%[11.4 µM]	-11%	-3%[59 µM]	-3	-3%[57.1 µM]
Cc1cc(/C=C2\SC(=S)NC2=O)c(C)n1-c1cccc(O)c1	-19	-32%[11.4 µM]	?	40µM*	-14	50µM*
CCOC(=O)CN1CC23C=CC(O2)C(C(=O)NC2CCCC2)C3C1=O (stereo not drawn)	5	-6%	44%	45µM*	4	25%
O=C(NNS(=O)(=O)c1ccc([N+](=O)[O-])cc1)c1ccncc1	-3	-3%	-25%	40µM*	40	-21%
COc1ccc(CNCc2ccc(OC)c3ccccc23)cc1	2	?	-17%	-18%	6	?
SMILES	CtBP-E1A inh	JMJD2A Tudor inh	HP1b chromo inh	G9a block	Six1-Eya2 inh	BAZ2B inh
Cn1cc(S(=O)(=O)c2ccc(Cl)cc2)c(=O)c2cc(F)c(N3CCOCC3)cc21	/	-12%	1%	1%[59 µM]	/	0%
CC(=O)Nc1ccc(NC2CCCCC2NS(=O)(=O)c2ccc(Cl)cc2)cc1 (stereo not drawn)	-4	-7%	7%	40µM*	-2	-34%
Cc1nc2ncnn2c(C)c1CCC(=O)NCc1ccc(Cl)cc1	/	-7%	26%	-2%[59 µM]	/	-4%
O=C(NCC1CCCCC1)c1ccc2nc([C@@H]3O[C@H](CO)[C@@H](O)[C@H]3O)[nH]c2c1	0	/	/	/	0	/
CCN(CC(=O)Nc1ccccc1C(F)(F)F)C(=O)c1ccc(NC(=O)c2cccs2)cc1	4	/	/	/	-3	/
CCCCc1c(C)[nH]c(=S)[nH]c1=O	/	-9%	42%	-8%	-1	-8%
Cc1cccc(N2C(=O)CC(SC(=Nc3ccccc3)Nc3ccccc3)C2=O)c1 (stereo not drawn)	-1	-23%	30%	9%[59 µM]	-7	10%
O=C1Nc2ccccc2OC1CC(=O)N1CCOCC1 (stereo not drawn)	2	-5%	47%	-10%	-5	0%
Cc1ccc(N2C(=O)C3C4C=CC(CNC(=S)N5CCN(c6ccccn6)CC5)(O4)C3C2=O)cc1 (stereo not drawn)	/	?	?	2.2µM*	-1	-1%
CCCCN(Cc1ccc(Cl)c(Cl)c1)c1ccc(Br)cn1	/	106%	165%	/	/	/
COc1ccc(N2C(=O)CCC(C(=O)N3CCCCC3)C2c2ccc(OC)c(OC)c2)cc1 (stereo not drawn)	-1	-1%	12%	56µM*	4	10%
CC(=O)c1cc(F)c(N2CCN(C(=O)Cc3ccccc3)CC2)cc1C	-1	-5%	36%	?	6	56µM*
Cc1ccc(-n2cc3c(=O)n(C)c(=O)n(C)c3c2)cc1C	-3	-9%	33%	45µM*	-11	-17%
Cc1cc(Cl)ccc1OCC(=O)n1cc(C(=O)c2cc(Cl)ccc2O)cn1	/	/	/	79µM*	/	-8%
COC(=O)c1sc(N2C(=O)C(O)=C(C(=O)c3ccc(C)o3)C2c2cccs2)nc1C (stereo not drawn)	0	?	6%	10µM*	-15	-31%
COc1ccc(C2(CNC(=O)c3cc(OC)c(OC)c(OC)c3)CCCC2)cc1OC	-2	-5%	16%	/	-10	/
Nc1nonc1-n1nnc(C(=O)N/N=C/c2ccccn2)c1CNc1ccccc1	/	?	27%	98%	?	-33%
CCCOC(=O)C1=C(C)N(C)C(=O)NC1c1cc2c(cc1[N+](=O)[O-])OCO2 (stereo not drawn)	-8	?	-1%	10µM*	-16	?
Cc1ccnc2nc(C(=O)Nc3nccs3)nn12	0	10µM*	28%	?	23	?
CCOc1cc(C(c2c(C)[nH][nH]c2=O)c2c(C)[nH][nH]c2=O)cc([N+](=O)[O-])c1O	2	-24%	-14%	6%[0.501 µM]	2	-35%
COc1cccc(C(=O)Nc2nc(-c3nnn(-c4ccccc4C(F)(F)F)c3C)ns2)c1	/	-12%	39%	17%[59 µM]	/	2%
